Compound activity deposited in PubChem by National Center for Advancing Translational Sciences (NCATS).
IL1B secr inh – inhibitors of inflammasome signaling (IL-1 beta secretion) | THP-1 LPS/ATP IL-1B secretion, AlphaLISA, 16 h; active compounds read low | activity change, % at 57.5 µM | AID 743279 | 360,000 compounds, 4.7% hits; in the data active = activity change below about -50%; inconclusive = mostly about -30% to -49%
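Secreted IL-1B measured by AlphaLISA bead assay after 16 h compound exposure of THP-1 cells; compounds (final up to 57.5 uM) added 1 h before LPS (250 ng/mL) and ATP (1.25 mM) stimulation; lower signal means less secretion.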
HT1080 IDH1KD tx – kills HT-1080 cells with IDH1 knockdown | HT-1080 IDH1 knockdown viability, ATP luminescence, 48 h | Potency, µM (top dose mostly 46.1 µM), for inactives: top-dose activity, negative = toxicity, hits mostly cytotoxic | 360,000 compounds, 2% hits | AID 686971;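 also: potency is read from the fitted curve at half-maximal effect; 0% = DMSO wells and -100% = cell-free medium wells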
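In this qHTS, HT-1080 cells depleted of IDH1 are exposed for 48 h at 37 °C to compound titrations. Toxicity is scored from CellTiter-Glo luminescence, with DMSO as full viability and medium alone as none.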
TDP1 cell CPT – growth inhibition of DT40 Tdp1-/-;hTDP1 cells with camptothecin (screen for TDP1 inhibitors) | chicken DT40 Tdp1-/-;hTDP1 cells + 20 nM CPT, ATP luminescence, 48 h | Potency, µM (doses to about 46.2 µM), for inactives: at the highest dose activity change, negative = growth inhibition, usual class: inhibitors | 420,000 compounds, 12% hits | AID 686979; also: potency is read from the fitted curve at half-maximal effect; nearly all actives have a fitted effect of over 55% in size
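Chicken DT40 Tdp1-/- cells stably complemented with human TDP1 were seeded at 400 cells/well in medium containing 20 nM camptothecin, exposed to pin-transferred compounds, and grown at 37 °C for at least 48 hr. Viability was read as ATP luminescence.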
HT1080-NT tox – kills 2HG-producing HT-1080-NT fibrosarcoma cells; 360,000 compounds, 1.6% hits; HT-1080-NT fibrosarcoma viability, CellTiter-Glo ATP luminescence, 48 h; Potency, µM (titrated, usually from 46.1 µM), inactives show at the highest dose activity, negative = less viability, most hits filed as cytotoxic;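 also: NT is the 2HG producing partner of a matched IDH1 knockdown line; potency is read from the fitted curve at half-maximal effect; 0% = DMSO-treated cells and -100% = media-only wells without cells; nearly all actives have a fitted effect of over 55% in size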
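A 48-hour cytotoxicity screen used HT-1080-NT cells plated 2 hours before compound delivery. ATP-based CellTiter-Glo luminescence measured viability, normalized to DMSO and no-cell controls.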
DT40 TDP1 no CPT – qHTS for Inhibitors of human tyrosyl-DNA phosphodiesterase 1 (TDP1): qHTS in cells in absence of CPT. Potency, µM (doses to about 46.2 µM), for inactives: top-dose activity change, negative = growth inhibition, actives largely listed as inhibitors. DT40 Tdp1-/- hTDP1 cells, no CPT, ATP luminescence, 48 h. 420,000 compounds, 15% hits; also: potency is read from the fitted curve at half-maximal effect; nearly all actives have a fitted effect of over 55% in size
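Growth of hTDP1-complemented DT40 Tdp1-knockout cells is measured by ATP luminescence after at least 48 hr compound exposure at 37 °C, with DMSO substituting for the 20 nM CPT used in the parallel screen.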
ELG1 repair inh – inhibitors of ELG1-dependent DNA repair in HEK293T cells. 330,000 compounds, 2.3% hits. Potency, µM (doses to about 46.1 µM), inactives show top-dose activity change, negative = inhibition, most hits filed as inhibitors. HEK293T ELG1-luciferase reporter, luminescence, 16 h; DNA damage induced by 5-fluorouridine; also: potency is read from the fitted curve at half-maximal effect; nearly all actives have a fitted effect of over 55% in size
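DMSO vehicle served as the neutral condition. Each well held 2,000 cells given 5-fluorouridine plus compound; after 16 hr at 37 °C/5% CO2, ONE-Glo was added and luciferase measured 30 min later.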
Starred values were filed as active, the others as inactive; ? = inconclusive; · = not tested or not shown; [ ] = remark or other dose. Sampled rows, rich in hits. Any-hit rate of the full collection: about 19%. Unless noted, calls follow the shape of the dose curve; as a rule, active = well fitted curve in the direction sought with a large enough effect; inconclusive = small, poorly fitted or top-dose-only effect, or another doubt; inactive = no such curve, though single readings can be large; an effect the other way counts as inactive or inconclusive. Unless noted, % is scaled to controls: 0 for no effect and ±100 for the full control effect.

SMILES	IL1B secr inh	HT1080 IDH1KD tx	TDP1 cell CPT	HT1080-NT tox	DT40 TDP1 no CPT	ELG1 repair inh
Cc1ccc(C)c(SCC(=O)OCC(=O)NCCNC(=O)COC(=O)CSc2cc(C)ccc2C)c1	18	1%	-29%	-1%	-7%	-2%
CCOc1ccccc1CNC(=O)c1ccc(NC(=O)N2CCSc3ncccc32)cc1	·	·	21µM*	·	15µM*	·
CC(C(=O)N(C)Cc1cccc(F)c1)N1CCN(S(=O)(=O)c2ccc3c(c2)OCCCO3)CC1 (stereo not drawn)	-59*	-1%	?	1%	?	-15%
CC(CNC(=O)C1CCN(C(=O)N2CCOc3ccc(Cl)cc32)CC1)c1ccccc1 (stereo not drawn)	·	·	?	·	16µM*	·
CCN(CC)CCN(Cc1cc2cc3c(cc2[nH]c1=O)OCCO3)C(=S)NCCOC	?	-5%	?	0%	?	·
Cc1csc(NC(=O)CSc2ccc3nnc(CCNS(=O)(=O)c4ccccc4)n3n2)n1	44	-6%	0%	6%	?	12%
O=C(NCc1cccs1)c1ccc(-c2ccc(F)c(F)c2)c2ccoc12	·	?	12µM*	?	10µM*	·
Cc1ccc(-n2cc(CN3CCC(O)(c4ccccn4)CC3)c(-c3ccc(F)cc3)n2)cc1	-103*	?	?	16µM*	?	18µM*
O=[N+]([O-])c1cc2c(c(CSc3nnnn3-c3ccc(O)cc3)c1)OCOC2	-15	-19%	21µM*	-13%	23µM*	0%
CCN(CC(=O)Nc1ccccc1C(F)(F)F)C(=O)CCS(=O)(=O)c1ccc(C)cc1	2	1%	-10%	-2%	-6%	3%
CCn1c(COc2cc(C)ccc2C(C)C)nnc1SCC(=O)Nc1nccs1	-11	-1%	-24%	-1%	-27%	4%
CC(C)(C)c1ccc(C(=O)N2CCCN(C(=O)c3ccc(C(C)(C)C)cc3)CC2)cc1	0	20%	?	16%	13µM*	10%
Cc1ccc(-c2csc(=Nc3cccnc3)n2CCCN2CCCC2=O)cc1C	-51*	-12%	?	-23%	18µM*	?
O=C(NCCN1CCOCC1)c1ccc2c(c1)N(Cc1ccccc1F)C(=O)c1ccccc1S2(=O)=O	0	-15%	-16%	-4%	10%	8%
O=c1cc(-c2ccncc2)oc2c1ccc1ccccc12	-83*	-4%	?	-18%	23µM*	?
CCOC(=O)C1(Cc2cccc(OC)c2)CCN(CCO)CC1	0	4%	1%	6%	0%	6%
COc1cc2cnc(-c3ccccc3)c(C(=O)c3ccc(F)cc3)c2cc1OC	-9	-1%	18µM*	0%	23µM*	?
CC(C)(O)C#Cc1ccc(N2C(c3ccsc3)=Cc3ccc(F)cc3C2c2c[nH]c3ccccc23)cc1 (stereo not drawn)	-26	0%	?	6%	18µM*	·
COC(=O)c1cc(-c2ccc(C)o2)nc2ccccc12	-28	-8%	7.3µM*	0%	15µM*	0%
CCOc1cccc(CNCCO)c1OCc1ccc(Cl)cc1	-55*	-22%	?	-23%	?	-9%
CC(C)C(NC(=O)C1CCCCC1)C(=O)N1CCN(c2ccc(F)cc2)CC1 (stereo not drawn)	23	2%	13µM*	3%	16µM*	-7%
CNc1nc(NCc2cccc(OC)c2)c2sccc2n1	50	?	7.3µM*	-20%	10µM*	·
CCS(=O)(=O)Nc1cc(-c2nc3cccnc3s2)ccc1C	17	-11%	?	-18%	26µM*	?
CC(=O)NCCC(=O)N1CCCC(C(=O)c2ccc3c4c(cccc24)CC3)C1 (stereo not drawn)	9	-3%	?	-6%	?	-3%
CCN(CC)S(=O)(=O)c1ccc2c(c1)N(CC(=O)N(C)Cc1ccccc1)C(=O)CO2	·	·	?	·	26µM*	·
SMILES	IL1B secr inh	HT1080 IDH1KD tx	TDP1 cell CPT	HT1080-NT tox	DT40 TDP1 no CPT	ELG1 repair inh
Cc1ccc(Nc2nc(N)c([N+](=O)[O-])c(NCCO)n2)cc1C	14	-1%	10%	-17%	-24%	?
Cc1c2cnn(-c3ccccc3)c(=O)c2c(C)n1CC(=O)NCCc1ccc(Cl)cc1	·	·	-18%	·	-4%	·
Cc1ccc(-n2cc(CN(C)Cc3ncc[nH]3)c(-c3cccc(C)c3)n2)cc1	-81*	18µM*	?	18µM*	23µM*	?
Cc1nn(Cc2c(F)c(F)c(F)c(F)c2F)c(C)c1NC(=O)c1nn(C)c(C)c1Br	0	-2%	?	8%	?	-16%
CN(C)c1ccc(-c2nc3cc(N)ccc3o2)cc1	63	-3%	-18%	-5%	7%	?
CCNc1ncc2nc(-c3ccccc3)c(=O)n(CCC#N)c2n1	·	·	-3%	·	10%	·
N#CCCN1CCN(C(=S)c2ccc(-c3ccc(Cl)c(Cl)c3)o2)CC1	-53*	?	26µM*	?	?	?
CCc1ccccc1NC(=O)CN1CCN(C(=O)c2ccc(OCc3cn4ccccc4n3)cc2)CC1	-3	-20%	6%	6%	-5%	6.5µM*
COc1ccc(OC)c(N/C=C/C(=O)c2ccccc2)c1	-7	-26%	-2%	-4%	-39%	?
CCNC(=O)C1(C)CCN(C(=O)c2ccc3ccccc3c2)C1 (stereo not drawn)	9	1%	9%	1%	5%	·
O=C(CO)c1c[nH]c2ccccc12	·	·	-2%	·	6%	·
CCOc1ccc(C2c3cc(OCC)c(OCC)cc3CC(=O)N2c2ccc(C(=O)O)cc2)cc1OCC (stereo not drawn)	·	·	-13%	·	3%	·
Cc1c(Cc2ccc3c(c2)OCO3)sc(NC(=O)C2CC2)c1C(N)=O	-19	-21%	10µM*	-1%	10µM*	?
CC(C)CCNC(=O)c1onc(CSc2nc3ccccc3[nH]2)c1C(=O)NCCC(C)C	-3	11%	?	8%	16µM*	-15%
Cc1ccc(OCCCC(=O)N(C)CC(=O)Nc2c(C)cccc2C)cc1	-6	10%	-9%	3%	?	·
Cc1ccc([N+](=O)[O-])cc1NC(=S)NCCc1ccccc1	-9	-1%	?	-1%	-10%	10%
